About 83,000 compounds went through this panel and 20% of them were active in at least one assay; those are over-represented in the sample as a whole.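 Note: values are percent growth. 100 is the growth of untreated cells, values between 100 and 0 indicate rising inhibition; between -100 and 0 indicates cell death.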 Activity calls are given as the source filed them. Rule for the calls: active = growth percent below 10; inactive = the rest.
Key:
Assay in all cases: NCI-60 one-dose screen, 48 h (100 = growth as untreated, 0 = no growth, -100 = all killed)
Conditions in all cases: 10 µM unless noted
DU-145 prostate = system: DU-145 prostate
K-562 leukemia = system: K-562 leukemia
MALME-3M melanoma = system: MALME-3M melanoma
MDA-MB-231 breast = system: MDA-MB-231 breast
RXF 393 renal = system: RXF 393 renal
SF-268 CNS = system: SF-268 CNS
SF-295 CNS = system: SF-295 CNS
SF-539 CNS = system: SF-539 CNS
UACC-257 melanoma = system: UACC-257 melanoma
M14 melanoma = system: M14 melanoma

Measured: growth

COc1ccc2oc(=O)c(C3(C)NC(=O)c4c(/C=C/C(=O)OC(C)(C)C)cccc4N3)cc2c1 (stereo not given)
inactive: DU-145 prostate 69.5% | K-562 leukemia 25.5% | MALME-3M melanoma 40.5% | MDA-MB-231 breast 49.1% | RXF 393 renal 40.3% | SF-268 CNS 58.1% | SF-295 CNS 39.3% | SF-539 CNS 67.6% | UACC-257 melanoma 32.6% | M14 melanoma 48.7%

COc1ccc(-c2ccnc(SCc3cc4cc(Cl)ccc4[nH]c3=O)n2)cc1
active: RXF 393 renal -10.7% | SF-268 CNS 0.935%
inactive: DU-145 prostate 35.6% | K-562 leukemia 79.1% | MALME-3M melanoma 27.9% | MDA-MB-231 breast 26.9% | SF-295 CNS 26.5% | SF-539 CNS 46.2% | UACC-257 melanoma 72.1% | M14 melanoma 73.8%

O=C(COc1ccc(NC(=O)Nc2ccc(Cl)c(Cl)c2)cc1)N=Nc1c(O)[nH]c2ccc([N+](=O)[O-])cc12
active: SF-539 CNS 1.4%
inactive: DU-145 prostate 64.8% | K-562 leukemia 25.1% | MALME-3M melanoma 77.9% | MDA-MB-231 breast 37% | RXF 393 renal 75.4% | SF-268 CNS 84.3% | SF-295 CNS 53.1% | UACC-257 melanoma 67.6% | M14 melanoma 34.4%

C=C1CCC2C3(C)COC(c4cccc(F)c4)OC3CCC2(C)C1C/C=C1/C(=O)OCC1O (stereo not given)
inactive: K-562 leukemia 10.5% | SF-268 CNS 67.9%
active: DU-145 prostate 4.04% | MALME-3M melanoma -41.9% | MDA-MB-231 breast -32.8% | RXF 393 renal -70.5% | SF-295 CNS 2.97% | SF-539 CNS -72.5% | UACC-257 melanoma -28.8% | M14 melanoma -40.7%

Cc1cccc(-c2nc(Nc3ccc(C)c(S(N)(=O)=O)c3)c3ccccc3n2)c1
active: K-562 leukemia 7.2% | SF-295 CNS 5.63% | SF-539 CNS 9.73%
inactive: DU-145 prostate 53.2% | MALME-3M melanoma 46.6% | MDA-MB-231 breast 10.9% | RXF 393 renal 22.6% | SF-268 CNS 50.9% | UACC-257 melanoma 76.4% | M14 melanoma 31.4%

Cc1nc(Nc2ncc(C(=O)Nc3c(C)cccc3Cl)s2)cc(N2CCN(CCCNC(=O)COc3ccc(C4CCC(=O)NC4=O)cc3)CC2)n1 (stereo not given)
active: K-562 leukemia 9.96% | MDA-MB-231 breast -4.03% | RXF 393 renal -51.2% | SF-539 CNS 7.74%
inactive: DU-145 prostate 41.9% | MALME-3M melanoma 91.6% | SF-268 CNS 43.6% | SF-295 CNS 48.3% | UACC-257 melanoma 77.9% | M14 melanoma 60.2%

Cc1ccc([C@H]2C(C(=O)c3ccc(Cl)cc3)C3(N[C@@H]2c2ccccc2)C(=O)Nc2ccccc23)cc1 (stereo not given in full)
inactive: DU-145 prostate 80.2% | K-562 leukemia 11.8% | MALME-3M melanoma 20.5% | MDA-MB-231 breast 27.2% | RXF 393 renal 19% | SF-268 CNS 61.1% | SF-295 CNS 42.6% | SF-539 CNS 83.9% | UACC-257 melanoma 26.9% | M14 melanoma 28.7%

C#CCOc1cc(N(CC)CC)ccc1C(C(=O)NC(C)(C)C)N(C(=O)C1CCc2cc(F)ccc2O1)c1ccc(F)cc1 (stereo not given)
inactive: DU-145 prostate 65.3% | K-562 leukemia 23.6% | MALME-3M melanoma 65.6% | MDA-MB-231 breast 51% | RXF 393 renal 57.3% | SF-268 CNS 47.7% | SF-295 CNS 41.5% | SF-539 CNS 66.2% | UACC-257 melanoma 40.3% | M14 melanoma 46.4%

Cn1cc(-c2cc(N)n3nc(-c4cn(C)c5ncc(Br)cc45)cc3n2)c2cc(Br)cnc21
inactive: RXF 393 renal 23.1% | SF-268 CNS 50% | UACC-257 melanoma 60.3%
active: DU-145 prostate 5.43% | K-562 leukemia -41.6% | MALME-3M melanoma -66.6% | MDA-MB-231 breast 6.75% | SF-295 CNS -63.5% | SF-539 CNS -83.4% | M14 melanoma -64.7%

COc1cc(/C=C/C(=O)c2ccc(C)cc2)ccc1Oc1nc(Nc2ccc(F)cc2)nc(N(C)C)n1
active: SF-539 CNS -31.9%
inactive: DU-145 prostate 50.1% | K-562 leukemia 26.8% | MALME-3M melanoma 69% | MDA-MB-231 breast 31.2% | RXF 393 renal 47.8% | SF-268 CNS 47.1% | SF-295 CNS 30% | UACC-257 melanoma 41.3% | M14 melanoma 56.9%

Cc1cccc(NC(=O)[C@]23CCC(C)(C)CC2C2=CCC4[C@@]5(C)C[C@@H](O)[C@H](O)[C@@](C)(CO)C5CC[C@@]4(C)[C@]2(C)CC3)c1 (stereo not given in full)
inactive: DU-145 prostate 32.2% | K-562 leukemia 15.5% | MALME-3M melanoma 28.3% | SF-268 CNS 41% | UACC-257 melanoma 39.8% | M14 melanoma 36.1%
active: MDA-MB-231 breast -19.1% | RXF 393 renal -49% | SF-295 CNS 4.56% | SF-539 CNS -2.33%

CC12CC[C@@H]3[C@]4(C)COC(c5c(F)cccc5F)O[C@@H]4CC[C@@]3(C)[C@@H]1CC(C1=CCOC1=O)O2 (stereo not given in full)
inactive: DU-145 prostate 76.6% | K-562 leukemia 66.6% | MALME-3M melanoma 60.4% | MDA-MB-231 breast 36.5% | RXF 393 renal 83.8% | SF-268 CNS 70.3% | SF-295 CNS 69.1% | SF-539 CNS 33.8% | UACC-257 melanoma 64.6% | M14 melanoma 66.5%

COc1ccc(-c2ccc(SCC(=O)NCCc3ccc(S(N)(=O)=O)cc3)nn2)cc1
inactive: DU-145 prostate 96.1% | K-562 leukemia 54.1% | MALME-3M melanoma 89.3% | MDA-MB-231 breast 92.6% | RXF 393 renal 80.2% | SF-268 CNS 103% | SF-295 CNS 84.9% | SF-539 CNS 88.7% | UACC-257 melanoma 55.3% | M14 melanoma 99.7%

CC1(C)CC[C@]2(C(=O)O)CC[C@]3(C)C(=CCC4[C@@]5(C)C[C@@H](O)[C@@H]6OC(c7cccc(Br)c7)OC[C@@]6(C)C5CC[C@]43C)C2C1 (stereo not given in full)
inactive: DU-145 prostate 32.5% | K-562 leukemia 16% | MALME-3M melanoma 73.9% | MDA-MB-231 breast 71.2% | RXF 393 renal 71.3% | SF-268 CNS 47.5% | SF-295 CNS 33% | SF-539 CNS 54.6% | UACC-257 melanoma 53.1% | M14 melanoma 53.2%

COc1ccc(N2N=C(c3ccc4c(c3)OCO4)CC2c2cccc(NC(=O)CCCNS(=O)(=O)c3ccc(F)cc3)c2)cc1 (stereo not given)
inactive: DU-145 prostate 80.3% | K-562 leukemia 35.5% | MALME-3M melanoma 77.6% | MDA-MB-231 breast 50.2% | RXF 393 renal 66.9% | SF-268 CNS 52.8% | SF-295 CNS 49.2% | SF-539 CNS 74.9% | UACC-257 melanoma 75.7% | M14 melanoma 49.5%

COc1c(F)ccc(C(=O)Nc2ccc3nc(NC(=O)C4CCCN(S(=O)(=O)c5cccc(C(F)(F)F)c5)C4)sc3c2)c1F (stereo not given)
active: RXF 393 renal -9.56%
inactive: DU-145 prostate 91.1% | K-562 leukemia 62.3% | MALME-3M melanoma 94.7% | MDA-MB-231 breast 85% | SF-268 CNS 65% | SF-295 CNS 79.8% | SF-539 CNS 70.1% | UACC-257 melanoma 89.9% | M14 melanoma 87.5%

O=C(c1ccc(OCCN2CCOCC2)cc1)C1[C@H](c2ccc(Cl)cc2)[C@@H](c2ccccc2)NC12C(=O)Nc1ccc(Cl)cc12 (stereo not given in full)
inactive: DU-145 prostate 45.8% | MALME-3M melanoma 69.3% | MDA-MB-231 breast 28.7% | SF-268 CNS 43.8% | SF-295 CNS 27.4% | SF-539 CNS 41.5% | UACC-257 melanoma 45.4% | M14 melanoma 23.2%
active: K-562 leukemia 4.95% | RXF 393 renal 2.65%

N/C(=N\N=C\c1ccc([N+](=O)[O-])cc1)c1c(N)nc(=S)[nH]c1-c1ccc(Cl)cc1Cl
inactive: DU-145 prostate 115% | K-562 leukemia 95% | MALME-3M melanoma 73% | MDA-MB-231 breast 77.5% | RXF 393 renal 73.1% | SF-268 CNS 94.9% | SF-295 CNS 52.4% | SF-539 CNS 74.7% | UACC-257 melanoma 104% | M14 melanoma 102%

C=C1CC[C@@H]2[C@]3(C)COC(c4cn[nH]c4-c4ccc(F)cc4)O[C@@H]3CC[C@@]2(C)[C@@H]1C/C=C1/C(=O)OCC1O (stereo not given in full)
active: DU-145 prostate -23% | K-562 leukemia -24.2% | MALME-3M melanoma -44.7% | MDA-MB-231 breast -40.5% | RXF 393 renal -86% | SF-295 CNS -26.8% | SF-539 CNS -83.2% | UACC-257 melanoma -44.6% | M14 melanoma -63.4%
inactive: SF-268 CNS 16.9%

CN(C)c1ccnc(CNCCSC2(c3ccc(C(F)(F)F)cc3)c3ccccc3CCc3ccccc32)c1
active: DU-145 prostate -3.51% | K-562 leukemia -16.3% | MALME-3M melanoma -91.8% | MDA-MB-231 breast -54.6% | RXF 393 renal -88.3% | SF-295 CNS -96.9% | SF-539 CNS -97.6% | UACC-257 melanoma -59.8% | M14 melanoma -75.6%
inactive: SF-268 CNS 14.1%

COc1cc2c(c(OC)c1OC)C(=O)CC(c1cccc(NC(=O)c3cc(N)ccc3Cl)c1)O2 (stereo not given)
inactive: DU-145 prostate 47.3% | K-562 leukemia 15.6% | MALME-3M melanoma 54% | MDA-MB-231 breast 42.7% | RXF 393 renal 46% | SF-268 CNS 60.4% | SF-295 CNS 78.9% | SF-539 CNS 56.6% | UACC-257 melanoma 64.9% | M14 melanoma 56%

Cn1cc(-c2cc3nc(-c4c[nH]c5ccc(Cl)cc45)cc(N)n3n2)c2ccccc21
active: DU-145 prostate -85.9% | K-562 leukemia 1.64% | MALME-3M melanoma -74.4% | MDA-MB-231 breast -56.2% | RXF 393 renal -80.1% | SF-268 CNS -44.9% | SF-295 CNS -82.9% | SF-539 CNS -87.9% | UACC-257 melanoma -84.8% | M14 melanoma -89.6%

COc1ccc(-c2nc(SCC(C)C)nc(NCCc3c[nH]c4ccccc34)c2C#N)cc1
inactive: DU-145 prostate 77.2% | K-562 leukemia 33.1% | MALME-3M melanoma 87.3% | MDA-MB-231 breast 36.5% | SF-268 CNS 58.1% | SF-295 CNS 45% | SF-539 CNS 48% | UACC-257 melanoma 98.1% | M14 melanoma 81.2%
active: RXF 393 renal -8.09%

O=C(N1c2ccccc2Sc2ccccc21)n1ccc2cccnc21
inactive: DU-145 prostate 86.6% | K-562 leukemia 19.5% | MALME-3M melanoma 75.5% | MDA-MB-231 breast 69.3% | RXF 393 renal 83.7% | SF-268 CNS 80.8% | SF-295 CNS 81% | SF-539 CNS 76.6% | UACC-257 melanoma 61.1% | M14 melanoma 70.1%

CC(C)(C)OC(=O)/C=C/c1cccc2c1C(=O)NC(C)(c1cc3cc(Cl)ccc3oc1=O)N2 (stereo not given)
inactive: DU-145 prostate 61.1% | K-562 leukemia 17.1% | MALME-3M melanoma 51.2% | MDA-MB-231 breast 67.1% | RXF 393 renal 10.2% | SF-268 CNS 51.4% | SF-295 CNS 24.9% | SF-539 CNS 66.7% | UACC-257 melanoma 41.7% | M14 melanoma 49.3%

Reference: PubChem BioAssay (NCI)
